# Source: PubChem BioAssay (Broad Institute)
# This is one part of a sample in which hits are shown more often than they occur.
# IDE exosite inh: displaces the probe from the exo-site of human IDE | P14735 | purified IDE, FL-6b probe fluorescence polarization; stronger effect = lower value | z-score at 20 µM | 6.3% of 17,000 active | AID 1259349;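 active means z-score of -3 or lower, meaning strong loss of probe binding signal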;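 further: His-tagged human IDE residues 42-1019 made in E. coli with 30 nM FL-6b probe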
# Target sequence (P14735 42-1019 limits assumed): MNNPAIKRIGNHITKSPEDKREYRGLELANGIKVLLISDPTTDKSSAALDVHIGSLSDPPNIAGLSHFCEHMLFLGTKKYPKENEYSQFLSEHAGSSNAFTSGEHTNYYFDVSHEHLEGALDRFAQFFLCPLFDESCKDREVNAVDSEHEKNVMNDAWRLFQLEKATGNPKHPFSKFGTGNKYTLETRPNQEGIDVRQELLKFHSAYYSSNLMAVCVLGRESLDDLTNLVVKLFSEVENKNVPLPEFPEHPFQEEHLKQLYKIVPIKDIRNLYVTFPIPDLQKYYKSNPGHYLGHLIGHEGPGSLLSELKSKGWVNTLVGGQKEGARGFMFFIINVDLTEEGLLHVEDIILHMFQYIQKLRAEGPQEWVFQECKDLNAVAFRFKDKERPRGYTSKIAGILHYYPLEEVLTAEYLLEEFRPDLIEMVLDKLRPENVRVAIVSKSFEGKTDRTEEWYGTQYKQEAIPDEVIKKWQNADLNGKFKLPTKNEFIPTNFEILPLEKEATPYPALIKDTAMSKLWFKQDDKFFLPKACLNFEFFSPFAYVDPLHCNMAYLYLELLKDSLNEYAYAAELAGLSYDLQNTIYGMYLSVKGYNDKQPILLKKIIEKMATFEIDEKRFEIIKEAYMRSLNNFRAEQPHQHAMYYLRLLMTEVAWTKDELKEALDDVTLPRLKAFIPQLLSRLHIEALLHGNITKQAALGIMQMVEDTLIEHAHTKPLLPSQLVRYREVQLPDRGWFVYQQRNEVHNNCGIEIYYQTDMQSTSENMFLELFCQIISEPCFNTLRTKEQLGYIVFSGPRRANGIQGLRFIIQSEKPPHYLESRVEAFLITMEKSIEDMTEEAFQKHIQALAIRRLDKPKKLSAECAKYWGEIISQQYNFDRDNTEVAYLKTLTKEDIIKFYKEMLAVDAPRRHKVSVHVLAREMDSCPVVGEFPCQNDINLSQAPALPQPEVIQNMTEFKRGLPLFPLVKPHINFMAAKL
# Starred values were filed as active, the others as inactive; ! = not confirmed by another sample.
SMILES,IDE exosite inh
COCC#Cc1ccc([C@@H]2[C@@H](CO)N3CCCCN(C(=O)COC)C[C@H]23)cc1,1
COc1ccccc1C#Cc1ccc([C@H]2[C@@H](C#N)N(C(=O)C3CCCCC3)[C@H]2CO)cc1,-1.6
O=C(Nc1ccccc1F)N1CCCCN2[C@H](CO)[C@@H](c3ccc(C#Cc4ccccc4)cc3)[C@H]2C1,-4.1*
N#C[C@H]1[C@@H](c2ccc(-c3ccncc3)cc2)[C@@H](CO)N1C(=O)C1CCCCC1,3.7
N#C[C@@H]1[C@H](c2ccc(-c3cccc(F)c3)cc2)[C@H](CO)N1C(=O)CN1CCOCC1,-0.67
COc1cccc(-c2ccc([C@H]3[C@H](CO)N4C(=O)CN(C(=O)C5CC5)C[C@@H]34)cc2)c1,-7.5*
C/C=C/c1ccc([C@H]2[C@@H](CO)N(CCC)[C@H]2CNC(=O)CN2CCOCC2)cc1,0.61
C/C=C/c1ccc([C@@H]2[C@@H](C#N)N(c3ncc(CC)s3)[C@@H]2CO)cc1,4.7
CN(C)CC(=O)N1[C@H](C#N)[C@H](c2ccc(-c3ccccc3F)cc2)[C@H]1CO,1.7
O=C(CN1CCOCC1)N1CC(=O)N2[C@H](CO)[C@H](c3ccc(/C=C/c4ccccc4)cc3)[C@@H]2C1,-8.7*
COc1ccccc1-c1ccc([C@H]2[C@@H](CO)N(C(=O)C3CC3)[C@H]2C#N)cc1,-1.7
C/C=C/c1ccc([C@H]2[C@H]3CN(C(=O)Nc4ccc(OC)cc4)CC(=O)N3[C@H]2CO)cc1,-5.1*
O=C(C[C@H]1CC[C@@H](NS(=O)(=O)c2ccccc2F)[C@@H](CO)O1)NCCCN1CCOCC1,0.82
C/C=C/c1ccc([C@H]2[C@@H](CO)N(C(=O)C3CC3)[C@H]2CN(C)C(C)=O)cc1,2.4
O=C(c1ccc2c(c1)OCO2)N1CC(=O)N2[C@H](CO)[C@H](c3ccc(C#CC4CCCC4)cc3)[C@@H]2C1,-0.33
O=C(CC1CC1)N1CC(=O)N2[C@H](CO)[C@H](c3ccc(C#Cc4ccc(F)cc4)cc3)[C@H]2C1,0.74
CC(=O)N(CC(C)C)C[C@H]1[C@@H](c2ccc(C3=CCCC3)cc2)[C@@H](CO)N1C(C)=O,5.3
O=C(Nc1ccc2c(c1)OCO2)N1C[C@@H]2N[C@H](C1)C2c1ccc(-c2ccccc2)cc1 (some centres undefined),-0.18
CN(C)C(=O)c1cccc(-c2ccc([C@@H]3[C@@H](C#N)N(C(=O)C4CC4)[C@H]3CO)cc2)c1,0.87
Cc1cccc(-c2ccc([C@@H]3[C@H]4CN(C(=O)c5ccncc5)CCCCN4[C@H]3CO)cc2)c1,-17*
CC(C)NC(=O)N1CCCCN2[C@H](CO)[C@H](c3ccc(C#Cc4ccccc4)cc3)[C@@H]2C1,-9.8*
O=C(C[C@@H]1CC[C@H]2[C@@H](COC[C@H](O)CN2C(=O)c2ccc(F)cc2)O1)N1CCCCC1,1.6
COc1ccccc1CNC(=O)C[C@@H]1CC[C@H]2[C@@H](COC[C@@H](O)CN2Cc2ccc3c(c2)OCO3)O1,-1
C[C@H]1CN([C@@H](C)CO)C(=O)c2ccccc2-c2ccccc2CO[C@H]1CN(C)C(=O)CCC(F)(F)F,-0.68
COc1ccccc1-c1ccc(C2[C@H]3CNC[C@@H]2N3C(=O)Nc2ccccc2Cl)cc1 (some centres undefined),-3.2*
SMILES,IDE exosite inh
OC[C@H]1[C@H](c2ccc(-c3ccc(F)cc3)cc2)[C@@H]2CN(Cc3ccncc3)CCCCN12,2.9
CN(C)C(=O)c1cccc(-c2ccc([C@H]3[C@@H](CO)N(C(=O)C4CC4)[C@H]3C#N)cc2)c1,1.5
CCC(=O)N1CCCCN2[C@@H](CO)[C@@H](c3ccc(C#CCOC)cc3)[C@@H]2C1,2.5
OC[C@H]1Nc2ccc(C#Cc3ccc(F)cc3)cc2[C@H]2[C@@H]1CCN2Cc1ccc2c(c1)OCO2,2
COc1ccccc1NC(=O)N1CCCCN2[C@H](C1)[C@@H](c1ccc(-c3cccc(C)c3)cc1)[C@@H]2CO,-2.6
CCCNC(=O)Nc1ccc2c(c1)C(=O)N(C)C[C@H](OC)[C@H](C)CN(C)[C@H](C)CO2,-0.83
CN1CCN(C(=O)C[C@@H]2C[C@@H]3c4cc(NS(C)(=O)=O)ccc4O[C@@H]3[C@@H](CO)O2)CC1,-1.1
CN(C)CC(=O)N1CC2(C1)[C@@H](c1ccccc1)[C@H](CO)N2C(=O)C1CC1,1.2
COc1ccccc1-c1ccc([C@H]2[C@@H](C#N)N[C@@H]2CO)cc1,-0.79
COc1ccccc1-c1ccccc1[C@H]1[C@@H](C#N)N(C(=O)C2CCC2)[C@H]1CO,0.26
COc1ccccc1NC(=O)N1C[C@H](O)COC[C@H]2O[C@@H](CC(=O)NCCc3ccncc3)CC[C@@H]21,-0.1
CC(C)CC#Cc1ccc([C@@H]2[C@H](CO)N3C(=O)CN(S(C)(=O)=O)C[C@@H]23)cc1,4.5
C[C@H]1CCCCO[C@H](CN(C)C(=O)CCC(F)(F)F)[C@@H](C)CN([C@@H](C)CO)C(=O)c2cc(NC(=O)C3CCCCC3)ccc2O1,1.3
O=C(C[C@H]1CC[C@H]2[C@@H](COC[C@H](O)CN2C(=O)Nc2cccc(F)c2)O1)NCCCN1CCOCC1,-0.079
CCC(=O)N1Cc2cc(C(=O)NCCOC)nc(-c3cccc(-c4ccc(C#N)cc4)c3)c2[C@@H]1CCO,0.45
Cc1ccc(-c2ccc([C@H]3[C@@H](CO)N4CCCCN(Cc5cncnc5)C[C@H]34)cc2)cc1,-0.17
O=C1CN(S(=O)(=O)c2ccccc2)C[C@@H]2[C@H](c3ccc(C#Cc4ccccc4)cc3)[C@H](CO)N12,-5.2*
COc1ccccc1NC(=O)N1CC(=O)N2[C@H](CO)[C@@H](c3ccc(C#CCC(C)C)cc3)[C@@H]2C1,1.3
CN1CCCCN2[C@H](CO)[C@H](c3ccc(-c4ccc(F)cc4)cc3)[C@H]2C1,0.4
CC(=O)NC[C@H]1[C@H](c2ccc(-c3ccccc3F)cc2)[C@H](CO)N1C(C)=O,3.9
CC(C)NC(=O)N1CC(=O)N2[C@H](CO)[C@@H](c3ccc(C#CCN(C)C)cc3)[C@@H]2C1,4.7
Cc1ccccc1S(=O)(=O)N1CCCCN2[C@H](C1)[C@H](c1ccc(-c3cccc(F)c3)cc1)[C@@H]2CO,2.8
COc1cccc(-c2ccc([C@@H]3[C@@H](CO)N4C(=O)CN(C(=O)C5CCOCC5)C[C@@H]34)cc2)c1,-5.8*
O=C1CN(S(=O)(=O)Cc2ccccc2)C[C@@H]2[C@H](c3ccc(C#Cc4ccccc4)cc3)[C@H](CO)N12,-3.5*
COc1cccc(C#Cc2ccc([C@@H]3[C@H](CO)N4C(=O)CN(C(=O)c5ccccc5)C[C@@H]34)cc2)c1,-1.8
SMILES,IDE exosite inh
CCS(=O)(=O)N1CC2(CN(CC3CCOCC3)[C@H](CO)c3c2c2ccc(OC)cc2n3C)C1,-2.6
COCC(=O)N1[C@H](C#N)[C@H](c2ccc(-c3cccc(F)c3)cc2)[C@@H]1CO,1.2
COc1ccc(C#Cc2ccc([C@H]3[C@H](CO)N4C(=O)CN(C(=O)c5ccc(F)cc5)C[C@@H]34)cc2)cc1,0.55
COCC(=O)N1CCCCN2[C@H](CO)[C@H](c3ccc(C#Cc4cccnc4)cc3)[C@@H]2C1,-3.1*
CCCC#Cc1ccc([C@H]2[C@@H](CO)N3C(=O)CN(C(=O)c4ccccn4)C[C@H]23)cc1,3.1
CN1CCN(C(=O)C[C@@H]2CC[C@@H]3[C@H](COC[C@H](O)CN3Cc3cccc(-c4ccncc4)c3)O2)CC1,-0.94
